This is one part of a sample in which hits are shown more often than they occur.
KDM5B inhibitor – Primary screen for KDM5B Histone Demethylases FDH-coupled qHTS; Lysine-specific demethylase 5B (Homo sapiens), Q9UGL1; KDM5B demethylase, FDH-coupled NADH fluorescence (FDH is formaldehyde dehydrogenase); Potency, µM (doses to about 57.7 µM), actives largely listed as inhibitors; hit rate 2.6% among 220,000; AID 1347165, 2019; active = well fitted inhibition curve with a large enough effect; note: 0% is about no effect; nearly all actives have a fitted effect of over 70% in size
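KDM5BΔAP (200 nM final) in 50 mM HEPES pH 7.5, 0.01% Tween-20 was preincubated 10 min at RT with compound over a concentration range. Substrate mix (H3K4me3 12.5 µM, α-KG 25 µM, Fe²⁺, ascorbate, NAD⁺, FDH) was added, and NADH fluorescence change over 30 min gave dose-response curves.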
Active calls of the source: *; i = inactive. Potency is the fitted concentration of half-maximal effect.

SMILES	KDM5B inhibitor
CS(=O)(=O)N[C@H]1CCN2C(=O)c3cc(Br)ccc3NC(=O)[C@@H]2C1	i
CCC(=O)N1CCc2c(C(=O)NCc3cccc(OC)c3OC)cccc21	i
O=C(NCCc1ccccn1)c1cc(-c2ccccc2)nc2ccccc12	i
COc1ccccc1-c1cc2c(ccn2C)c(C(=O)NCc2cccnc2)n1	i
COc1cc(F)ccc1-c1cc(C(=O)NCc2c(C)cc(C)[nH]c2=O)c2c(c1)N(C(C)C)CCO2	32µM*
COc1ccc(NC(=O)c2cc3n(n2)CC(c2ccc(Cl)cc2)OC3)cc1Cl (configuration not stated)	25µM*
CCn1ncc(C(=O)N2CCC(C3CCN(S(C)(=O)=O)CC3)C2)c1C (configuration not stated)	i
COc1ccc(-c2nc(-c3c(C)noc3C)cc3c2cc(C)n3CCN(C)C)cc1OC	i
COc1cccc(CNC(=O)Nc2ncc(-c3ccccc3)n2C)c1	i
COc1ccc(OCC2(C)COc3ccc(C(=O)N(C)CCN(C)C)cc3N2)cc1 (configuration not stated)	i
O=C(Nc1ccccc1)N1C[C@@H](F)[C@@H](OCc2nc3ccccc3o2)C1	i
O=C(NC1CC1)c1ccc2c(c1)N(Cc1ccccc1)C(=O)CS2=O (configuration not stated)	i
Cc1noc(-c2cn(C3CCN(C(=O)c4ccc(F)cc4Cl)CC3)nn2)n1	i
O=C(NCc1ccc2c(c1)OCO2)C1CCN(c2cc(C(F)(F)F)ncn2)CC1	i
Cc1cc2c(-c3cccc(OC(C)C)c3)nc(-c3c(C)noc3C)cc2[nH]1	16µM*
CS(=O)(=O)N1CCC(C(=O)Nc2cccc(OCc3ccc(F)cc3)c2)CC1	i
Cc1cn2nc(C(=O)N3CCCCC3)cc2c(N(C)Cc2ccccc2)n1	32µM*
Cc1ccc(-c2noc([C@@H]3CCCN3C(=O)c3ccccn3)n2)cc1	i
O=C(NCc1cnn(-c2ccccc2)c1)C1CCN(S(=O)(=O)c2ccccc2)CC1	i
COc1ccccc1CC(=O)NC1CCN(c2cc(C(F)(F)F)ncn2)CC1	i
Cc1ccc(SC(C)C(=O)Nc2cccc(F)c2)cc1 (configuration not stated)	i
COc1ccc(C(=O)NC2CCN(c3cc(-c4ccccc4)[nH]n3)CC2)c(OC)c1	i
Cc1c(O)cc(C(=O)/C=C/c2ccccc2)cc1Cl	i
COc1ccc(C(=O)N2CC(Oc3ccc(-c4nc(-c5ccccc5)no4)cc3)C2)cc1	i
C=CCN1C[C@@]2(C(=O)O)CN(c3nccc4ccccc34)C[C@H]2C1=O	20µM*
SMILES	KDM5B inhibitor
COc1ccc(-c2noc(-c3nnn4c3COC(c3ccc(C)cc3C)C4)n2)c(OC)c1 (configuration not stated)	i
c1ccc(CNc2ncc(-c3ccc(N4CCOCC4)cc3)c3c2OCC3)cc1	40µM*
O=C(N[C@H]1CCCNC1=O)C1=C[C@@H](NS(=O)(=O)c2cccs2)[C@@H](O)[C@H](O)C1	i
CC(C)NC(=O)c1nc(-c2ccc(Cl)cc2)c2ccccn12	89µM*
CC(C)Cc1nc(NCCN2CCOCC2)c(C#N)c2c1CCCC2	i
CNc1nc(Nc2ccccc2C)c2cnn(-c3ccccc3)c2n1	i
O=C1NCCCCCCN(Cc2ccncc2)[C@@H]2CN(C(=O)NC3CCCCC3)CC[C@@H]12	i
CCS(=O)(=O)Nc1ccc(C2(C(=O)NC3CCCC3)CCC2)cc1	i
Cc1ccc(CNC(=O)CCCn2ccc3cc(S(=O)(=O)N4CCCC4)ccc32)o1	i
COc1ccccc1C1CC(=O)N(Cc2cccc(Cl)c2)c2c1c(C)nn2-c1nc(C)cc(C)n1 (configuration not stated)	i
COc1ccc(CNC(=O)Cn2cccc2-c2nc(-c3ccc4c(c3)OCO4)no2)cc1OC	i
O=C(NCc1c[nH]c2ncccc12)c1cccc(Cl)c1	i
O=C(c1cnccn1)N1C[C@@H]2OCC(=O)N(Cc3ccccc3)[C@@H]2C1	i
CSc1ccc(NC(=O)Cc2cc(Cl)c3c(c2)OCCCO3)cc1	i
COC(=O)c1cn([C@H]2CO[C@H]3[C@@H]2OC[C@@H]3NCc2ccccc2)nn1	i
O=C(NCCCn1nnc2ccccc21)C1CC(=O)N(Cc2ccccn2)C1 (configuration not stated)	i
Cc1noc([C@@H]2CN(C(=O)COc3ccc(Cl)cc3)C[C@H]2CO)n1	i
COc1ccc(N2CCN(C(=O)CCC[C@@H]3[C@H]4CCCN5CCC[C@@H](CN3C(C)=O)[C@@H]45)CC2)cc1	i
COc1ccc(C(=O)N[C@@H]2CCC[C@@H]2C(=O)NCCc2ccccn2)cn1	i
CCC(=O)N1CCCC(Cc2nc(C3CCOCC3)no2)C1 (configuration not stated)	i
COc1cccc(NC(=O)CCc2ncc(-c3ccc(Cl)cc3)o2)c1	i
COCc1ccc2c(c1)c(OC(C)(C)C(=O)Nc1ccn(C)n1)nn2Cc1cccc(OC)c1	i
CC(=O)c1cccc(NC(=O)CSc2nnc3ccc(-c4ccc(Br)cc4)nn23)c1	i
COc1ccc2c(c1)CCN=C2C[C@H]1CN(C(=O)c2cccnc2)CC[C@H]1CC(=O)O	32µM*
CN(C)C(=O)c1cccc(NC(=O)c2cc(Br)c(Br)s2)c1	i
SMILES	KDM5B inhibitor
O=C(COc1c(CO)cc(F)cc1CO)Nc1ccc(Cl)cc1F	i
Nc1nnc(SCC(=O)N(C2CCCCC2)C2CCCCC2)s1	i
COc1ccc(C(=O)N[C@@H]2CCC[C@@H]2C(=O)NCc2cccnc2)cc1	i
COC(=O)C1=C(C)NC(=O)NC1c1ccc(C(=O)OC)cc1 (configuration not stated)	i
O=C(Cc1n[nH]c(=O)c2ccccc12)NCCOc1cccc(Cl)c1	i
COCCOC1CCN(C(=O)c2cccs2)CC1	i
COc1ccc(Cl)cc1C(=O)Nc1c(NC2CCCCC2)c2ccccc2oc1=O	i
Cn1nc(C(=O)Nc2ccc(Oc3ccccc3)cc2)c2ccccc2c1=O	i
COCCNC(=O)c1nc(-c2ccc(Cl)cc2)c2ccccn12	35µM*
O=C(CC1CC2CCC1C2)NCc1cccnc1 (configuration not stated)	i
Cc1ccsc1CNC(=O)c1cccnc1	i
COc1ccc(-c2nc(CN3CCS(=O)(=O)CC3)c(C)o2)c(OC)c1C	i
COc1ccc(-c2ccc3nc(-c4ccc(Cl)cc4)oc3c2)c(OC)c1OC	i
COc1ccc(-c2nc3c(c(=O)[nH]2)CCN(C(=O)Nc2cc(F)cc(F)c2)C3)cc1	18µM*
CCN(CC(=O)NCc1ccc(Cl)cc1)C(=O)Cn1nc(C(=O)O)c2ccccc2c1=O	i
Cc1ccc(NC(=O)CCNC(=O)Cc2ccccc2)cc1C	i
O=C(CCC1CCCC1)NCc1nnc2c(-c3nc(C4CC4)no3)cccn12	11µM*
O=C(c1cccc(S(=O)(=O)Nc2cc(C(F)(F)F)ccc2Cl)c1)N1CCC1	i
Cc1nn2c(c1-c1ccccc1C(C)C)N(Cc1ccc(C(=O)O)s1)CCC2	i
CNS(=O)(=O)c1ccc(CN2CCC3(CCNCC3)C2)cc1	i
CC1CCC(C(C)C)C(OCCC[N+](C)(C)C)C1 (configuration not stated)	i
c1ccc(-c2cc3c(cn2)NCCN(Cc2ccsc2)C3)cc1	35µM*
CSc1cccc(NC(=O)c2ccc(F)cc2F)c1	i
